Inconclusive results are not listed. The source made the active and inactive calls. The calls were made as follows, unless noted: active = hit-call score of the fitted dose curve at least 0.9, where 1 is the maximum; inactive = score below 0.9.
What was measured:
[1] = APR_HepG2_CellCycleArrest_1hr: Apredica 1-hour HepG2 Assay for Cell Cycle Arrest (AID 2282666); conditions: high-content imaging, actives raise or lower the signal
Method in brief: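 HepG2 cells exposed for 1 h to 0.39–200 uM compound (0.5% DMSO). Fixed, Hoechst-stained nuclei imaged by ArrayScan; DNA content quantified by Cell Cycle analysis; bidirectional fit against DMSO.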

[2] = ACEA_ER_80hr: ACEA Biosciences xCELLigence Real-Time Cell Analysis on Estrogen Receptor Agonism for Proliferation (AID 2282667; active = hit-call score of the fitted dose curve at least 0.9, where 1 is the maximum); conditions: T47D proliferation, impedance (xCELLigence), 80 h
Method in brief: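 Real-time impedance growth kinetics of human T-47D breast cells read 80 h after dosing, gain-of-signal fitted relative to DMSO. Compounds: 1:4 serial series, top final concentration 100 uM, n = 2.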

[3] = APR_HepG2_CellLoss_1hr: Apredica 1-hour HepG2 Assay for Cell Loss (AID 2282668); conditions: high-content imaging;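 also: curves fitted both ways against DMSO so gain or loss of cells counts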
Method in brief: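 HepG2 cells were treated for 1 h with compound at 0.39–200 uM, in duplicate, in 0.5% DMSO. After formaldehyde fixation, Hoechst 33342-stained nuclei were imaged on an ArrayScan to count cells. Data were fitted bidirectionally versus DMSO.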

[4] = APR_HepG2_MicrotubuleCSK_1hr: Apredica 1-hour HepG2 Assay for Microtubule CSK Stabilty (AID 2282669); conditions: HepG2 microtubule cytoskeleton imaging, actives raise or lower the signal
Method in brief: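 HepG2 cells exposed 1 h to 0.39–200 uM compound (0.5% DMSO, duplicates), then formaldehyde-fixed, permeabilized and immunostained for alpha-tubulin with Hoechst nuclei. Imaged by ArrayScan high-content analysis; bidirectional fit versus DMSO.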

[5] = APR_HepG2_NuclearSize_1hr: Apredica 1-hour HepG2 Assay for Nuclear Size (AID 2282670); conditions: high-content imaging, actives raise or lower the signal
Method in brief: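 HepG2 cells dosed 1 hr with 0.39–200 uM compound (0.5% DMSO), formaldehyde-fixed, Hoechst 33342-stained and imaged at 20x; nuclear diameter from nuclear stain, fitted bidirectionally against DMSO.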

[6] = APR_HepG2_p53Act_1hr: Apredica 1-hour HepG2 Assay for p53 Activation (AID 2282671); conditions: high-content imaging, actives raise or lower the signal
Method in brief: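 HepG2 cells treated 1 h with compound at 0.39–200 uM (10 concentrations, duplicate) in 0.5% DMSO. Formaldehyde-fixed, permeabilised cells immunostained for p53 with Hoechst 33342; high-content imaging, bidirectional fit versus DMSO.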

[7] = APR_HepG2_P-H2AX_1hr: Apredica 1-hour HepG2 Assay for H2AX Phosphorylation (AID 2282673); conditions: high-content imaging, actives raise or lower the signal
Method in brief: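 HepG2 dosed 1 hr at 0.39-200 uM (0.5% DMSO final), duplicate. Fixed in 3.7% formaldehyde, Triton permeabilized, immunostained for phospho-histone H2A.x (1:200) with Hoechst 33342; ArrayScan 20x imaging, bidirectional fit vs DMSO.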

[8] = APR_HepG2_MitoMass_1hr: Apredica 1-hour HepG2 Assay for Mitochondrial Mass (AID 2282674); conditions: high-content imaging, actives raise or lower the signal
Method in brief: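 HepG2 cells dosed 1 hr with 0.39-200 uM compound (0.5% DMSO), duplicate wells. Mitochondria stained with 250 nM MitoTracker Red CMXRos for 30 min before formaldehyde fixation, imaged at 20x by ArrayScan; bidirectional fit versus DMSO.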

[9] = APR_HepG2_CellCycleArrest_24hr: Apredica 24-hour HepG2 Assay for Cell Cycle Arrest (AID 2282905); conditions: imaging, actives raise or lower the signal;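 also: cell cycle arrest scored as ratio of 2N to 4N nuclear DNA content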
Method in brief: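 Compounds at 0.39–200 uM (0.5% DMSO) for 24 h, then fixed and Hoechst 33342 stained. Cell-cycle analysis of nuclear DNA content by high-content imaging, fitted bidirectionally versus DMSO.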

[10] = APR_HepG2_StressKinase_1hr: Apredica 1-hour HepG2 Assay for Stress Kinase (AID 2282906); conditions: HepG2 stress kinase (phospho-c-Jun) imaging, actives raise or lower the signal
Method in brief: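 HepG2 cells dosed 0.39-200 uM (0.5% DMSO) for 1 h, then formaldehyde-fixed. Stress kinase read by phospho-c-Jun immunofluorescence using high-content imaging; bidirectional fit vs DMSO.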

[11] = APR_HepG2_NuclearSize_24hr: Apredica 24-hour HepG2 Assay for Nuclear Size (AID 2282907); conditions: high-content imaging, actives raise or lower the signal
Method in brief: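 HepG2 cells exposed 24 h to compounds at 0.39–200 uM (0.5% DMSO), fixed, Hoechst 33342 stained and imaged at 20x; nuclear diameter measured by automated image analysis, fitted bidirectionally against DMSO controls.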

[12] = APR_HepG2_CellLoss_24hr: Apredica 24-hour HepG2 Assay for Cell Loss (AID 2282908); conditions: high-content imaging;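 as to AC50: fit in both directions so a hit may be cell loss or gain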
Method in brief: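 HepG2 cells exposed 24 hr to 0.39–200 uM compound in duplicate at 0.5% v/v final DMSO. Cells fixed in 3.7% formaldehyde and Hoechst 33342-stained. Cell number came from nuclear imaging at 20x. Bidirectional fit versus DMSO.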

[13] = APR_HepG2_MicrotubuleCSK_24hr: Apredica 24-hour HepG2 Assay for Microtubule CSK Stabilty (AID 2282909); conditions: HepG2 microtubule cytoskeleton imaging, actives raise or lower the signal
Method in brief: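 HepG2 cells were treated 24 hr with compound at 0.39–200 uM in duplicate (0.5% DMSO final), then fixed and permeabilized. Alpha-tubulin immunofluorescence was imaged by high-content microscopy, with bidirectional fitting against DMSO and taxol as positive control.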

[14] = APR_HepG2_MitoticArrest_24hr: Apredica 24-hour HepG2 Assay for Mitotic Arrest (AID 2282910); conditions: high-content imaging, actives raise or lower the signal
Method in brief: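 Compounds are dosed onto HepG2 cells across ten concentrations up to 200 uM for 24 hr. Cells are then fixed in 3.7% formaldehyde, permeabilised, and labelled for phospho-histone H3 and nuclei; images are scored by cell cycle analysis and fitted bidirectionally relative to DMSO.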

[15] = APR_HepG2_MitoMembPot_24hr: Apredica 24-hour HepG2 Assay for Mitochondrial Membrane Potential (AID 2282911); conditions: imaging, actives raise or lower the signal
Method in brief: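 Mitochondrial membrane potential imaged via MitoTracker Red CMXRos (250 nM, 30 min pre-fixation) in fixed HepG2 cells with Hoechst nuclear identification. Ten concentrations 0.39–200 uM, 24 h treatment, 0.5% DMSO; CCCP as positive control.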

[16] = APR_HepG2_MitoMass_24hr: Apredica 24-hour HepG2 Assay for Mitochondrial Mass (AID 2282912); conditions: high-content imaging, actives raise or lower the signal
Method in brief: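 HepG2 cells exposed 24 hr to 0.39–200 uM compound, 0.5% v/v DMSO, in duplicate. Stained before fixation with 250 nM MitoTracker Red CMXRos for 30 min, then imaged at 20x with Hoechst nuclei. Fitted in both directions against DMSO.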

[17] = APR_HepG2_p53Act_24hr: Apredica 24-hour HepG2 Assay for p53 Activation (AID 2282913); conditions: high-content imaging, actives raise or lower the signal;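 also: p53 protein immunofluorescence averaged per cell in HepG2 with Hoechst nuclei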
Method in brief: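 Fluorescence imaging of formaldehyde-fixed HepG2 cells labelled for p53 and with Hoechst, 24 h after dosing (0.39–200 uM, duplicate wells, 0.5% v/v DMSO). Signal fitted in both directions relative to DMSO.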

[18] = APR_HepG2_CellCycleArrest_72hr: Apredica 72-hour HepG2 Assay for Cell Cycle Arrest (AID 2282914); conditions: high-content imaging, actives raise or lower the signal
Method in brief: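 Read-out: nuclear DNA content from Hoechst 33342 high-content imaging (20x, six fields/well) after 3.7% formaldehyde fixation, fitted bidirectionally against DMSO. Treatment was 72 h in HepG2, ten concentrations 0.39–200 uM, duplicate, 0.5% DMSO.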

[19] = APR_HepG2_MitoticArrest_1hr: Apredica 1-hour HepG2 Assay for Mitotic Arrest (AID 2282672); conditions: high-content imaging, actives raise or lower the signal
Method in brief: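 HepG2 cells exposed 1 hr to compounds at 0.39–200 uM (0.5% v/v DMSO final), then fixed in 3.7% formaldehyde and immunostained for phospho-histone H3 with Hoechst 33342. Mitotic arrest scored by automated fluorescence imaging, fitted bidirectionally versus DMSO.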

[20] = APR_HepG2_MitoMembPot_1hr: Apredica 1-hour HepG2 Assay for Mitochondrial Membrane Potential (AID 2282675); conditions: imaging, actives raise or lower the signal
Method in brief: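 HepG2 cells dosed 1 hour with 0.39–200 uM compound in duplicate, 0.5% DMSO final. MitoTracker Red CMXRos (250 nM, 30 min) loaded before formaldehyde fixation; fluorescence quantified by high-content imaging, bidirectional fitting versus DMSO.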

O=C1C2CC=CCC2C(=O)N1SC(Cl)(Cl)Cl (stereo unspecified)
outcome [1]: inactive | outcome [2]: inactive | outcome [3]: inactive | outcome [4]: inactive | outcome [5]: inactive | outcome [6]: inactive | AC50 [7]: 81.7 µM (active) | outcome [8]: inactive | AC50 [9]: 33.4 µM (active) | AC50 [10]: 87.6 µM (active) | AC50 [11]: 59.3 µM (active) | AC50 [12]: 54.6 µM (active) | AC50 [13]: 24.1 µM (active) | AC50 [14]: 30.1 µM (active) | outcome [15]: inactive | outcome [16]: inactive | AC50 [17]: 28.5 µM (active) | outcome [18]: inactive

COC(=O)N(C(=O)N1CO[C@@]2(C(=O)OC)Cc3cc(Cl)ccc3C2=N1)c1ccc(OC(F)(F)F)cc1
outcome [1]: inactive | outcome [2]: inactive | outcome [3]: inactive | outcome [5]: inactive | outcome [6]: inactive | outcome [19]: inactive | outcome [8]: inactive | outcome [20]: inactive | outcome [9]: inactive | outcome [10]: inactive | outcome [11]: inactive | outcome [12]: inactive | outcome [13]: inactive | outcome [14]: inactive | outcome [15]: inactive | outcome [16]: inactive | outcome [17]: inactive | outcome [18]: inactive

CC(C)(C)C(=O)C(Oc1ccc(Cl)cc1)n1cncn1 (stereo unspecified)
AC50 [2]: 22.5 µM (active) | outcome [3]: inactive | outcome [4]: inactive | outcome [5]: inactive | outcome [6]: inactive | outcome [19]: inactive | outcome [8]: inactive | outcome [20]: inactive | outcome [9]: inactive | outcome [10]: inactive | outcome [11]: inactive | outcome [12]: inactive | outcome [13]: inactive | outcome [14]: inactive | outcome [15]: inactive | outcome [16]: inactive | outcome [17]: inactive | AC50 [18]: 82.2 µM (active)

COC(=O)NC(=S)Nc1ccccc1NC(=S)NC(=O)OC
outcome [2]: inactive | outcome [3]: inactive | outcome [4]: inactive | outcome [5]: inactive | outcome [6]: inactive | outcome [7]: inactive | outcome [8]: inactive | outcome [20]: inactive | outcome [9]: inactive | outcome [10]: inactive | outcome [11]: inactive | outcome [12]: inactive | AC50 [13]: 28.6 µM (active) | outcome [14]: inactive | AC50 [15]: 26 µM (active) | outcome [16]: inactive | outcome [17]: inactive | AC50 [18]: 100 µM (active)

C=C(C)CN(CC)c1c([N+](=O)[O-])cc(C(F)(F)F)cc1[N+](=O)[O-]
outcome [1]: inactive | outcome [2]: inactive | outcome [3]: inactive | outcome [5]: inactive | outcome [6]: inactive | outcome [19]: inactive | outcome [7]: inactive | outcome [8]: inactive | outcome [20]: inactive | outcome [9]: inactive | outcome [10]: inactive | outcome [11]: inactive | outcome [12]: inactive | outcome [13]: inactive | outcome [14]: inactive | outcome [15]: inactive | outcome [16]: inactive | outcome [17]: inactive | outcome [18]: inactive

CC(C)N1C(=O)N(c2ccccc2)CSC1=NC(C)(C)C
outcome [1]: inactive | outcome [2]: inactive | outcome [3]: inactive | outcome [4]: inactive | outcome [5]: inactive | outcome [6]: inactive | outcome [7]: inactive | outcome [8]: inactive | AC50 [9]: 97.8 µM (active) | outcome [10]: inactive | outcome [11]: inactive | AC50 [12]: 115 µM (active) | AC50 [13]: 76.6 µM (active) | AC50 [14]: 114 µM (active) | outcome [15]: inactive | outcome [16]: inactive | outcome [17]: inactive | outcome [18]: inactive

CN=C=S
outcome [1]: inactive | outcome [2]: inactive | outcome [3]: inactive | outcome [4]: inactive | outcome [5]: inactive | outcome [6]: inactive | outcome [19]: inactive | outcome [8]: inactive | outcome [10]: inactive | outcome [11]: inactive | outcome [12]: inactive | outcome [13]: inactive | outcome [14]: inactive | outcome [15]: inactive | outcome [16]: inactive | outcome [17]: inactive | AC50 [18]: 54.7 µM (active)
